From PubChem BioAssay
Most compounds without a hit are left out; they make up all but 18% or so of the library.
TDP1 cell noCPT – qHTS for Inhibitors of human tyrosyl-DNA phosphodiesterase 1 (TDP1): qHTS in cells in absence of CPT. DT40 Tdp1-/- hTDP1 cells, no CPT, ATP luminescence, 48 h. Potency, µM (doses to about 46.2 µM), for the others: at the highest dose activity change, negative = growth inhibition, usual class: inhibitors. 15% of 420,000 active; further: nearly all actives have a fitted effect of over 55% in size
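Cells were dispensed at 400 per well, compounds added by pin tool, plates incubated ≥48 hr at 37 °C, then CellTiter-Glo added for 30 min at room temperature before luminescence reading. Line: DT40 Tdp1-/- complemented with hTDP1; camptothecin omitted.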
PLK1 PBD inh – inhibitors of human PLK1 polo-box domain binding | P53350 | 2.8% of 360,000 active | Potency, µM, for inactives: max response, negative = inhibition, hits mostly inhibitors | Plk1 PBD binding of FITC phosphopeptide, fluorescence polarization | AID 720504; further: series mostly up to about 57 µM; nearly all actives have a fitted effect of over 65% in size
Target sequence (P53350 whole entry, looked up, the tested form may be a part): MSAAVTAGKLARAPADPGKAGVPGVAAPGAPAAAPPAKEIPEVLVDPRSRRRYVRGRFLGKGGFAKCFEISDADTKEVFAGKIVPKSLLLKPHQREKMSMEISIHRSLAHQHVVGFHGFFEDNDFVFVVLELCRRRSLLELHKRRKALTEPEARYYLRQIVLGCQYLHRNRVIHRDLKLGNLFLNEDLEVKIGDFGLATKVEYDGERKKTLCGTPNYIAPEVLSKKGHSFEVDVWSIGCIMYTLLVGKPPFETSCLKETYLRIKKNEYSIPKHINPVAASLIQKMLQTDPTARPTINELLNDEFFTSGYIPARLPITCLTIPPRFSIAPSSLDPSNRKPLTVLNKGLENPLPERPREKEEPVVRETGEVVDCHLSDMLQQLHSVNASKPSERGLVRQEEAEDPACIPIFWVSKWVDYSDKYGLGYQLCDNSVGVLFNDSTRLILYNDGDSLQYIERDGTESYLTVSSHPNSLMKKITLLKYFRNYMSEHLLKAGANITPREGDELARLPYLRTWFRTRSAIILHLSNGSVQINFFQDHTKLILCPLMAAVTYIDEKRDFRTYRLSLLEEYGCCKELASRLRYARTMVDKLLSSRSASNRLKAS
VDR inh – inhibitors of human vitamin D receptor; P11473; VDR-SRC2-3 peptide fluorescence polarization, 2 h; Potency, µM, without a hit: max response, negative = inhibition, actives largely listed as inhibitors; 0.93% of 400,000 active
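Measured by FP: displacement of SRC2-3 coactivator peptide from VDR by library compounds, following a two-hour ambient incubation.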
KAT2A inh – GCN5L2 (KAT2A) acetyltransferase inhibition; GCN5L2 HAT assay, ThioGlo1 CoA-SH fluorescence; Potency, µM (titrated, usually from 58.9 µM), inactives show at the top dose activity change, negative = inhibition, hits mostly inhibitors; 0.21% of 390,000 active; Q92830; AID 504327
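Fluorescence readout, Ex340nm/Em540nm: ThioGlo1 (50uM final) reacts with free CoA thiol released as 20nM GCN5L2 acetylates H3(1-25) peptide (75uM) using acetyl-CoA (70uM). Compound and enzyme sat 15 min beforehand; 20 min room-temperature reaction.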
TDP1 inh – inhibitors of human tyrosyl-DNA phosphodiesterase TDP1. Q9NUW8. Potency, µM (top dose mostly 130 µM), for inactives: top-dose activity change, negative = inhibition, actives largely listed as inhibitors. recombinant TDP1, AlphaScreen DNA substrate cleavage. 0.28% of 350,000 active; further: nearly all actives have a fitted effect of over 40% in size
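Recombinant human Tdp1 (E. coli-expressed, 1 nM final) preincubated with compounds 15 min at room temperature, then 5'-biotin/3'-phosphotyrosine-FITC DNA substrate (15 nM final) added for 5 min. AlphaScreen beads (10 ug/ml final) added 10 min; cleavage lowers signal.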
TDP1 cell CPT – growth inhibition of DT40 Tdp1-/-;hTDP1 cells with camptothecin (screen for TDP1 inhibitors). chicken DT40 Tdp1-/-;hTDP1 cells + 20 nM CPT, ATP luminescence, 48 h. Potency, µM (series often up to 46.2 µM), inactives show top-dose activity change, negative = growth inhibition, actives largely listed as inhibitors. 12% of 420,000 active. AID 686979; further: nearly all actives have a fitted effect of over 55% in size
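Chicken DT40 Tdp1-/- cells stably complemented with human TDP1 were seeded at 400 cells/well in medium containing 20 nM camptothecin, exposed to pin-transferred compounds, and grown at 37 °C for at least 48 hr. Viability was read as ATP luminescence.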
* marks the source's active call; other numbers are inactive results; ? = inconclusive; . = not tested or not shown; [ ] = dose if it differs, or a comment. The call rests on the fitted dose curve; in most records, active means well fitted curve in the direction sought with a large enough effect; inconclusive means small, poorly fitted or top-dose-only effect, or another doubt; inactive means no such curve, though single readings can be large; an effect the other way counts as inactive or inconclusive. On the % scale 0 is the no-effect control and ±100 the full control effect; potency means the concentration at half of the fitted maximal effect.

SMILES	TDP1 cell noCPT	PLK1 PBD inh	VDR inh	KAT2A inh	TDP1 inh	TDP1 cell CPT
Cc1cc2oc(C(=O)N3CCN(Cc4ccccc4)CC3)c(C)c2cc1C	?	0%	8%	.	.	26µM*
COC(=O)c1ccc(C(=O)N2CCCC(C)(C(=O)NS(=O)(=O)C3CC3)C2)cc1 (stereo not given)	1.5µM*	-5%	.	.	.	?
[O-][N+](=NC1C=Cc2ccccc21)C1C=Cc2ccccc21 (stereo not given)	-16%	.	.	.	.	-5%
Cc1cc(C=C2C(=O)c3ccccc3C2=O)c(C)n1-c1ccccc1	?	?	20%	2%	-2%	?
CCCCN(C)C(=O)c1ccc(Nc2nc(C(N)CCc3ccccc3)cs2)nc1 (stereo not given)	21µM*	-9%	.	.	.	15µM*
COCCNC(=O)/C(C#N)=C/c1ccc(SC)cc1	?	-15%	-6%	-6%	-2%	-12%
Cc1cccc(NC(=O)CSc2nc3ccc(NC(=O)c4cccs4)cc3s2)c1	8.2µM*	.	3%	-6%	-1%	13µM*
CCCNc1nc2c(c(=O)n(C)c(=O)n2C)n1CCCc1ccccc1	18µM*	0%	13%	4%	.	13µM*
COc1ccc(/C=C/C(=O)c2ccc(O)cc2)cc1CN1CCOCC1	29µM*	-17%	?	-10%	0%	?
CCOc1ccccc1NC(=O)CSc1nc2c(oc3ccccc32)c(=O)n1-c1ccc(C)c(C)c1	?	.	6%	-3%	5%	?
Cc1ccccc1Cn1cc(S(=O)(=O)c2ccc(F)cc2)c(=O)c2cc3c(cc21)OCO3	?	.	-20%	-2%	4%	?
CCc1nc(SC)ncc1C(=O)NCc1cccc(Br)c1	1%	.	-8%	1%	1%	5%
COc1cc(=O)n2c(c1C(=O)NC(C)c1ccco1)CCN(Cc1cc3ccccc3o1)CC2 (stereo not given)	-6%	.	.	.	.	0%[9.04 µM]
CCOC(=O)C1=CN(CC)S(=O)(=O)NC1CC (stereo not given)	6%	-6%	-9%	-2%	.	8%
CCc1ccc([C@@H]2CC=C(C(=O)O)[C@H](c3ccc(Cl)cc3)N2S(=O)(=O)c2ccc(C)cc2)cc1	-6%	?	-28%	?	-3%	-10%
Cc1cccc(/C=C/c2cccs2)n1	0.63µM*	.	.	.	.	1.1µM*
CCN(CC)CCCNC(=O)c1cc(Nc2ccc(OC)cc2)nc2ccccc12	23µM*	-5%	1%	-9%	.	18µM*
Oc1ccccc1/C=N/Nc1cc(N2CCCC2)nc(N2CCCC2)n1	12µM*	1%	-19%	-5%	11%	12µM*
O=c1ccc(NS(=O)(=O)c2ccccc2Cl)cn1Cc1ccc(Cl)c(Cl)c1	-14%	-6%	16µM*	-10%	6%	-13%
COc1ccc(C)cc1N(C(=O)c1ccc(F)cc1)c1nc2ccccc2s1	16µM*	6%	-5%	-3%	3%	?
COC(=O)c1cc(CNC(=O)c2ccccc2F)cc(NC(=O)c2ccccc2OC)c1	23µM*	.	.	.	.	-17%[9.04 µM]
CCOC(=O)c1ccc(NC(=O)c2nc[nH]c2C(=O)NCC(=O)OC(C)(C)C)cc1	-97%	10%	19%	2%	9%	?
CC(C)(c1ccc(O)c([N+](=O)[O-])c1)c1ccc(O)c([N+](=O)[O-])c1	-6%	-5%	17%	.	.	4%
CCCCCNC(=O)c1ccc2c(c1)nc(C)n2-c1cccc(C)c1	?	.	-7%	-8%	8%	15µM*
O/N=C/c1cc(Br)ccc1OCc1ccc(F)cc1	?	-25%	?	.	.	?
Cc1cccc[n+]1CC(=O)N1c2ccccc2Sc2ccccc21	?	-3%	-7%	12%	-1%	?
N/C(=N\N=C\c1ccc(Br)o1)c1nonc1N	-39%	1%	-3%	-22%	8%	-3%
CCN1CCN(C(=O)c2cc(COc3ccc(F)c(F)c3)on2)[C@@H](C)C1=O	21µM*	5%	.	.	.	15µM*
